Experimental data taken from PubChem BioAssay (NCATS).
Records with an inconclusive call do not appear. Entries that show only a call come without a potency. A number with no mark means an inactive call. Activity calls are given as the source filed them. Calls follow the shape of the dose curve; as a rule, active = well fitted cell-killing curve with a large enough effect; inconclusive = small, poorly fitted or top-dose-only effect, or effect the other way; inactive = no such curve, though single readings can be large or run the other way.

Key:
[1] = Viability qHTS for spleen associated tyrosine kinase inhibitor (SYKi) naive MV4-11 cells (AID 1963823); also: nearly all actives have a fitted effect of over 40% in size
Outline: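 Read-out: CellTiter-Glo luminescence. Exposure: 72 hr, 37 C, 5% CO2, 95% humidity. Cells: MV4-11 without SYK inhibitor history, 500/well, qHTS format.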

[2] = Viability qHTS for spleen associated tyrosine kinase inhibitor (SYKi) drug resistant MV4-11 cells (AID 1963824); also: nearly all actives have a fitted effect of over 35% in size
Outline: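 SYK-inhibitor-resistant MV4-11 AML cells were seeded at 500 per well onto compound and cultured 72 hours (37 °C, 5% CO2). CellTiter-Glo was then added, and after 10 min at room temperature, luminescence gave viability.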
Potency is read from the fitted curve at half-maximal effect.

Row | Structure (SMILES) | Potency [1] | Potency [2] | viability (% of control) [1] | viability, % of control [2]
1 | C=C1C2(CCC(=O)OC2(C)C)CC(OC(=O)/C(C)=C/C)C2(C)C13OC14C(=O)OC(C)(C(=O)C12C(=O)OC4C)C3OC(C)=O (stereo not drawn) | inactive | inactive |  | 
2 | CC(NCCC(c1ccccc1)c1ccccc1)c1ccccc1 (stereo not drawn) | 13.3 µM (active) | 10.6 µM (active) |  | 
3 | COC(=O)[C@@H]1C2CC3c4[nH]c5ccccc5c4CCN3CC2CC[C@@H]1O (stereo partly drawn) | inactive | inactive |  | 
4 | CC1C(OC(=O)c2ccccc2)C(O)C2C(C(=O)O)=COC(OC3OC(CO)C(O)C(O)C3O)C12 (stereo not drawn) | inactive | inactive |  | 
5 | CC(C)C[C@@H](N)C(=O)N[C@H]1C(=O)N[C@@H](CC(N)=O)C(=O)N[C@H]2C(=O)N[C@H]3C(=O)N[C@H](C(=O)N[C@H](C(=O)O)c4cc(O)cc(O)c4-c4cc3ccc4O)[C@H](O)c3ccc(c(Cl)c3)Oc3cc2cc(c3O[C@@H]2O[C@H](CO)[C@@H](O)[C@H](O)[C@H]2O[C@H]2C[C@](C)(N)[C@H](O)[C@H](C)O2)Oc2ccc(cc2Cl)[C@H]1O | inactive | inactive |  | 
6 | COC(=O)c1c(CC=C(C)C)c(OC2OC(CO)C(O)C(O)C2O)c2ccccc2c1OC1OC(CO)C(O)C(O)C1O (stereo not drawn) | inactive | inactive |  | 
7 | CCOC(=O)C1=C(N)Oc2ccc(Cl)cc2C1C(C#N)C(=O)OCC (stereo not drawn) | inactive | inactive |  | 
8 | CC1(C)CC[C@]2(C(=O)O[C@@H]3O[C@H](CO)[C@@H](O)[C@H](O)[C@H]3O)CC[C@]3(C)C(=CCC4[C@@]5(C)C[C@@H](O)[C@H](O)[C@@](C)(CO)C5[C@H](O)C[C@]43C)C2[C@@H]1O (stereo partly drawn) | inactive | inactive |  | 
9 | CCNC(=O)c1noc(-c2cc(Cl)c(O)cc2O)c1-c1ccc(OC)cc1 | 0.0326 µM (active) | 0.058 µM (active) |  | 
10 | CNCCC=C1c2ccccc2CCc2ccccc21 | 11.6 µM (active) | 14.6 µM (active) |  | 
11 | CC(C)C1(O[C@@H]2O[C@H](CO)[C@@H](O)[C@H](O)[C@H]2O)CC=C(CO)CC1 (stereo partly drawn) | inactive | inactive |  | 
12 | CC(=O)c1c(O)cc(O[C@@H]2O[C@H](CO)[C@@H](O)[C@H](O)[C@H]2O)cc1O | inactive | inactive |  | 
13 | Nc1ncnc2c1c(I)cn2[C@@H]1C[C@H](N)[C@@H](O)[C@H]1O | 2.91 µM (active) | 6.51 µM (active) |  | 
14 | CC(=O)NCCc1c[nH]c2ccc(O)cc12 | inactive | inactive |  | 
15 | COc1cc(C2CC(=O)Nc3c2cc(Br)c2ccccc32)cc(OC)c1OC (stereo not drawn) | inactive | inactive |  | 
16 | COc1cc2c(cc1O)CC[C@H]1[C@@H]2CC[C@]2(C)[C@H](O)CC[C@@H]12 | 0.58 µM (active) | 0.731 µM (active) |  | 
17 | O=C(/C=C/c1ccc(O)cc1)OCC1OC(O)C(OC2OC(CO)C(O)C(O)C2O)C(O)C1O (stereo not drawn) | inactive | inactive |  | 
18 | O=C1CC[C@@H](C(=O)N2CSC[C@H]2C(=O)O)N1 | inactive | inactive |  | 
19 | CCCC(NC(=O)/C(C#N)=C/c1cccc(Br)n1)c1ccccc1 (stereo not drawn) | 13 µM (active) | 9.2 µM (active) |  | 
20 | CC(=O)Nc1cccc2c1c(Sc1ccc(Cl)cc1)c(C)n2CC(=O)O | inactive | inactive |  | 

Row | Structure (SMILES) | Potency [1] | Potency [2] | viability (% of control) [1] | viability, % of control [2]
21 | COC(=O)C1=COC(OC2OC(CO)C(O)C(O)C2O)C2C(COC(=O)/C=C/c3ccc(O)c(O)c3)C(O)C(O)C12 (stereo not drawn) | inactive | inactive |  | 
22 | CC(=O)C1=C(C)N(c2cccc(C(F)(F)F)c2)C(=O)N[C@H]1c1ccc(C#N)nc1 |  |  | 83.3% [at 9.25 µM] | 87% [at 9.25 µM]
23 | C=C(CCC1=C(C)[C@H]2[C@H](CC3[C@@H]4CC=C5C[C@@H](O)C[C@@H](O)[C@]5(C)C4[C@H](O)C[C@@]32C)O1)CO[C@@H]1O[C@H](CO)[C@@H](O)[C@H](O)[C@H]1O (stereo partly drawn) | 0.611 µM (active) | 0.485 µM (active) |  | 
24 | COc1nc2ccc(Br)cc2cc1[C@@H](c1ccccc1)[C@@](O)(CCN(C)C)c1cccc2ccccc12 | 6.51 µM (active) | 9.2 µM (active) |  | 
25 | C[C@]12CC[C@@H]3c4ccc(O[C@@H]5O[C@H](C(=O)O)[C@@H](O)[C@H](O)[C@H]5O)cc4CC[C@H]3[C@@H]1CCC2=O | inactive | inactive |  | 
26 | Cc1ccc(Nc2nnc(Cc3ccncc3)c3ccccc23)cc1Br | 14.8 µM (active) | 10.5 µM (active) |  | 
27 | C=C1C(=O)O[C@@H]2[C@H]3C(C)=CC(=O)C3=C(C)[C@@H](OC(=O)/C(C)=C\C)[C@H](O)[C@@H]12 | 3.21 µM (active) | 1.43 µM (active) |  | 
28 | CN1CCN(Cc2ccc(-c3cnc4[nH]cc(-c5ccc6[nH]ccc6c5)c4c3)cc2)CC1 | 0.082 µM (active) | 0.146 µM (active) |  | 
29 | C=C(C(=O)OC[C@H]1O[C@@H](OC(=O)/C=C/c2ccccc2)[C@H](O)[C@@H](O)[C@@H]1O)C(O)CO (stereo partly drawn) | 7.96 µM (active) | 11.2 µM (active) |  | 
30 | Nc1cc(C(F)(F)F)ccc1S | 21.1 µM (active) | 23.7 µM (active) |  | 
31 | COc1cc(O)cc(OC2OC(CO)C(O)C(O)C2O)c1 (stereo not drawn) | inactive | inactive |  | 
32 | COc1ccc(-c2nc(-c3cc(C(F)(F)F)cc(C(F)(F)F)c3)n(Cc3ccc(C(N)=O)cc3)c2-c2ccc(OC)cc2)cc1 | 7.31 µM (active) | 3.66 µM (active) |  | 
33 | C(#Cc1nc2ncccc2nc1OCCN1CCCC1)c1ccccc1 | 0.651 µM (active) | 1.03 µM (active) |  | 
34 | COC(=O)CC1CC(c2ccc(O)cc2)=NO1 (stereo not drawn) | inactive | inactive |  | 
35 | Cc1cc(C(=O)N2Cc3cnn(C)c3Nc3ccccc32)ccc1CNC(=O)N1CCN(Cc2cc(O)cc(O)c2)CC1 | inactive | inactive |  | 
36 | CCOC(=O)c1ccc(N(C)c2csc(-c3ccccc3)n2)cc1 | inactive | inactive |  | 
37 | CC1(C)CCCC2(C)C1CC=C1C(=O)OC(O)C12O (stereo not drawn) | inactive | inactive |  | 
38 | CN1c2c(nc(N)[nH]c2=O)NC[C@@H]1CNc1ccc(C(=O)N[C@@H](CCC(=O)O)C(=O)O)cc1 | inactive | inactive |  | 
39 | COc1cc(C)c(C(=O)O[C@@H]2[C@H](O)[C@@H](CO)O[C@H]2n2ccc(=O)[nH]c2=O)c(OC)c1 | inactive | inactive |  | 
40 | CC1(C)CC[C@]2(C(=O)O)CC[C@]3(C)C(=CCC4[C@@]5(C)CC[C@H](O[C@@H]6O[C@H](CO)[C@@H](O)[C@H](O)[C@H]6O[C@@H]6O[C@H](CO)[C@@H](O)[C@H](O)[C@H]6O)[C@@](C)(CO)C5CC[C@]43C)[C@@H]2C1 (stereo partly drawn) | inactive | inactive |  | 

Row | Structure (SMILES) | Potency [1] | Potency [2] | viability (% of control) [1] | viability, % of control [2]
41 | Cn1cc(Nc2cnccc2C(=O)O)c2cccnc21 | inactive | inactive |  | 
42 | CC[C@H](C)[C@H](NC(=O)[C@H]([C@@H](C)CC)N(C)C(C)=O)C(=O)N[C@H](C(=O)N[C@@H](CC(C)C)C(=O)[C@@]1(C)CO1)[C@@H](C)O | 0.0058 µM (active) | 0.0073 µM (active) |  | 
43 | CC1=C2CC(O)(C(C)(C)O)C(O[C@@H]3O[C@H](CO)[C@@H](O)[C@H](O)[C@H]3O)CC(C)C2CC1=O (stereo partly drawn) | inactive | inactive |  | 
44 | C=CC1(C)C=C2CCC3C(C)(C)C(O[C@@H]4O[C@@H](CO)[C@H](O)[C@H]4O)CCC3(C)C2CC1O[C@@H]1O[C@H](C)[C@H](O)[C@H](O)[C@H]1O (stereo partly drawn) | inactive | inactive |  | 
45 | CC(=O)O[C@@H]1[C@@H](O)[C@H](C)O[C@@H](O[C@H]2[C@@H]3C=CO[C@@H](O[C@@H]4O[C@H](CO)[C@@H](O)[C@H](O)[C@H]4O)[C@@H]3[C@@]3(CO)O[C@@H]23)[C@@H]1OC(=O)/C=C/c1ccccc1 | inactive | inactive |  | 
46 | NC(=O)[C@H](Cc1ccccc1)NC(=O)[C@H](CCCN=C(N)N)NC(=O)C12CC3CC(CC(C3)C1)C2 |  |  | 88.8% [at 9.25 µM] | 78% [at 9.25 µM]
47 | COc1ccc(/C=C\C(=O)O)c(O[C@@H]2O[C@H](CO)[C@@H](O)[C@H](O)[C@H]2O)c1 | inactive | inactive |  | 
48 | C=C1[C@H]2CC[C@]3(O)[C@@](CC[C@@H]4[C@](C)(C(=O)O)CCC[C@]43C)(C2)[C@H]1OC(=O)/C(C)=C\C | inactive | inactive |  | 
49 | O=C1C[C@]23C=CCN4CCC5c6cc7c(cc6N1[C@@]5(CC2)C43)OCO7 (stereo partly drawn) | 10.1 µM (active) | 14.3 µM (active) |  | 
50 | O=C(O)C(O[C@@H]1O[C@H](CO[C@@H]2O[C@H](CO)[C@@H](O)[C@H](O)[C@H]2O)[C@@H](O)[C@H](O)[C@H]1O)c1ccccc1 (stereo partly drawn) | inactive | inactive |  | 
51 | C=C1C(=O)OC2C1CCC1(C)C(O)CC=C(C)C21 (stereo not drawn) | 10.3 µM (active) | 4.61 µM (active) |  | 
52 | Clc1ccccc1CNCC1CCC(CNCc2ccccc2Cl)CC1 (stereo not drawn) | 11.6 µM (active) | 14.6 µM (active) |  | 
53 | C=C1C(=O)OC2/C=C(/C)C3=CC(=O)C(C)(CC(OC(=O)/C(C)=C/COC(C)=O)C12)O3 (stereo not drawn) | 0.893 µM (active) | 0.796 µM (active) |  | 
54 | C#Cc1cnc2[nH]c(=O)n(C(CC)CC)c2n1 | inactive | inactive |  | 
55 | O=C(/C=C/c1ccccc1)OC[C@]12O[C@H]1[C@@H](O)[C@@H]1C=CO[C@@H](O[C@@H]3O[C@H](CO)[C@@H](O)[C@H](O)[C@H]3O)[C@@H]12 | inactive | inactive |  | 
56 | CC[C@H](C)[C@@H]1NC(=O)[C@H](Cc2ccc(OC)cc2)NC(=O)CCCSC[C@@H](C(=O)N2CCC[C@H]2C(=O)N[C@@H](CC(C)C)C(=O)NCC(N)=O)NC(=O)[C@H](CC(N)=O)NC(=O)[C@H](CCC(N)=O)NC1=O | inactive | inactive |  | 
57 | CC(O)/C=C/C1C(C)C(O[C@@H]2O[C@H](CO)[C@@H](O)[C@H](O)[C@H]2O)C(O)CC1(C)C (stereo partly drawn) | inactive | inactive |  | 
58 | O=C(C1=CCN2c3c(cccc31)OC[C@H]2CN1CCOCC1)c1cccc2ccccc12 | 14.6 µM (active) | 18.4 µM (active) |  | 
59 | CC(=O)c1c(C)cc(O[C@@H]2O[C@H](CO)[C@@H](O)[C@H](O)[C@H]2O)cc1O | inactive | inactive |  | 
